Dicer processing = blocks human Dicer maturation of pre-miR-21. Q9UPY3. cat-ELCCA pre-miR-21 Dicer processing, chemiluminescence; hits give high values. z-score at 25 µM. 47,000 tested, 6% active. AID 1347074; in the data active = z-score above about 3, passing the limit was not always enough;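 note: plate controls were vehicle for no effect and no enzyme for full effect; higher signal means more uncleaved substrate so more Dicer inhibition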
* hit, by the source's call. The sample as a whole holds a higher share of hits than the screen did.

SMILES	Dicer processing
Cn1ccnc1SCC(=O)Nc1nc2ccccc2s1	-0.98
CCOC(=O)c1c(C)n(C)c2cc(-c3ccc(CC)cc3)c(O)cc12	3.47*
COc1ccc(OC)c(C2Nc3ccc(C)cc3-c3cc(C)nn32)c1 (centres undefined)	-0.07
COc1ccc(C2Nc3ccccc3-c3cc(C)nn32)c(OC)c1 (centres undefined)	0.44
CCOc1ccc(N2CC(c3nc4ccccc4[nH]3)CC2=O)cc1 (centres undefined)	47.8
Cc1cc(NCCCn2ccnc2)n2c(nc3ccccc32)c1C#N	2.68
Cc1ccc(C(=O)N2CCN(C(=O)CSc3nnc(N)s3)C2)cc1	-0.88
CCOC(=O)c1cnn2c(C(F)F)cc(-c3ccc(C)cc3)nc12	3.53*
COc1ccc(/C(O)=C2\C(=O)C(=O)N(CCCN(C)C)C2c2ccc(N(C)C)cc2)cc1 (centres undefined)	1.13
O=C(O)CSCC(=O)N1CCN(c2nc(-c3ccccc3)ns2)CC1	1.25
COC(=O)c1cc(Cl)cc(Cl)c1	-0.99
COc1ccc(-c2nc(C#N)c(N3CCCCC3)o2)cc1	-0.28
O=c1[nH]c2ccccc2c2oc(-c3ccccc3)nc12	-1.19
CCCN(c1nc(C)cc(OC)n1)S(=O)(=O)c1ccccc1Cl	6.06*
COc1ccc2c(c1)CCC1C2=NN(C)C1c1ccc(C(C)C)cc1 (centres undefined)	1.12
CC(C)OC(=O)c1cccc(C(=O)Oc2ccc(Br)cc2)n1	4.42*
COCCCN1C(=O)C(=O)/C(=C(\O)c2ccc(F)cc2)C12C(=O)N(C)c1ccccc12 (centres undefined)	2.27
CCOC(=O)N1CCN(S(=O)(=O)c2c(C)cc(C)cc2C)CC1	1.19
O=c1oc2ccc(NS(=O)(=O)c3ccc(F)cc3)cc2s1	4.91*
COc1ccc(CN2COc3ccc(Cl)cc3C2)cc1	0.61
CC(C)=NNc1c(Cl)cc(Cl)cc1Cl	0.76
CCOC(=O)C1=C(O)C(=O)N(C2CCCCC2)C1	-0.9
Cn1nc(C(F)(F)F)cc1OC(=O)c1ccccc1Cl	-0.32
S=C1C=C(N2CCCCC2)CC(c2cccs2)S1 (centres undefined)	4.94*
COc1ccc(CCN2C(=O)CC(Sc3ncccc3C(=O)O)C2=O)cc1OC (centres undefined)	-0.92
SMILES	Dicer processing
COc1ccc(C(=O)CC2(O)C(=O)N(CCc3ccccc3)c3ccc(Br)cc32)cc1 (centres undefined)	-0.4
O=C(c1ccco1)N1CCN(C(=O)C2CC(c3ccc(Cl)cc3)=NO2)CC1 (centres undefined)	-1.77
CSc1ncccc1C(=O)NC(C)(C#N)C(C)C (centres undefined)	-3.08
CCOC(=O)C(C)n1cnc2c1c(=O)[nH]c(=O)n2C (centres undefined)	-0.01
O=C(COc1ccc(Cl)cc1)N1CCN(Cc2ccc3c(c2)OCO3)CC1	0.41
c1ccc(-c2cc3nccc(-c4ccccc4)n3n2)cc1	0.55
C=CCOC(=O)C1=C(C)NC2=C(C(=O)CC(C)(C)C2)C1c1ccc(C(=O)OC)cc1 (centres undefined)	-1.18
CC(C)OC1=NS(=O)(=O)c2ccccc21	0.82
Cc1ccc(-n2[nH]c(C)c(C=Nc3ccc(Cl)cc3)c2=O)cc1	0.73
COc1ccc(S(=O)(=O)N(C(=O)c2ccncc2)c2cc3sc(=O)oc3c3ccccc23)cc1	-2.67
CC1SC(c2cccnc2)N(c2ccc(F)cc2F)C1=O (centres undefined)	2.94
O=c1nc(SCc2c(Cl)cccc2Cl)nc(-c2ccc(Cl)cc2)[nH]1	5.89*
COCCCNC(=S)NNC(=S)Nc1cccc(Cl)c1	2.38
Cc1cc(C)c2c(=O)c(/C=C3/SC(=S)N(c4cccc(Cl)c4)C3=O)coc2c1	-1.77
Clc1ccc(-c2nnc3sc(-c4cccs4)nn23)cc1	0.22
CCN(CC)CCNS(=O)(=O)c1c(C)c(C)c(C)c(C)c1C	2.72
Nc1nc2ccccc2n1CCOc1ccc(Br)cc1	2.55
O=S(=O)(NNc1c(Cl)cncc1Cl)c1ccc2c(c1)OCC2	-4.92
CCOC(=O)CCN1C(=O)c2ccccc2C1=O	0.31
O=C(Cn1cnc([N+](=O)[O-])n1)Nc1ccc(Cl)cc1	4.35*
O=C(Nc1ccccc1)N(Cc1ccccc1)c1cccc2ccccc12	-2.83
Cc1nc2ccccn2c1-c1ccnc(SCC(=O)c2cccc(C(F)(F)F)c2)n1	-2.1
COc1ccc(/C(C#N)=C/c2cn[nH]c2)cc1	-0.82
Oc1ccccc1C1=NN2C(C1)c1cc(Cl)ccc1OC2c1ccsc1 (centres undefined)	12.4*
O=C(CCCO)NCc1ccc(F)cc1	-7.48
SMILES	Dicer processing
CC(C)(C)C1CCc2c(sc(NC(=O)c3cccs3)c2C(=O)N2CCCC2)C1 (centres undefined)	-1.3
O=C(NCCS(=O)(=O)c1ccc(C(F)(F)F)cn1)c1ccc(Cl)cc1	-0.17
S=C(NNC(=S)NC1CC2CCC1C2)NC1CC2CCC1C2 (centres undefined)	1.91
COc1ccc(O)c(C2=NN3C(C2)c2ccccc2OC3c2cccnc2)c1 (centres undefined)	-0.42
Nc1nonc1-c1nc2ccccc2n1Cc1ccc(Cl)cc1	1.15
O=C1c2oc3ccccc3c(=O)c2C(c2ccc(O)cc2)N1c1nncs1 (centres undefined)	-1.37
COc1cccc2c1OC1(N3CCOCC3)CCCCC1C2C[N+](=O)[O-] (centres undefined)	3.59*
O=C(NC(=O)c1ccc(C(F)(F)F)cc1)NN1CCCCCC1	-2.49
Nc1cccc(-c2nc3ccc(N)cc3s2)c1	1.73
COc1cc(C2C3=C(CC(C)(C)CC3=O)Nc3[nH]c(=O)[nH]c(=O)c32)ccc1O (centres undefined)	-0.04
CC1C(=O)N(C)c2ccc(S(=O)(=O)N3CCOCC3)cc21 (centres undefined)	0.01
O=C(CC1OC(=O)c2ccccc21)c1ccc(F)cc1 (centres undefined)	1.27
CCCSc1nc2ccccc2[nH]1	1.53
CC1(C)CC(=O)c2c(Nc3ccccc3)nn(-c3ccccc3)c2C1	-0.11
c1ccc(-n2ncc3c2ncn2nc(CSc4nc5ccccc5s4)nc32)cc1	1.89
CCc1ccc(NC(=S)NNC(C)(C)C)cc1	-1.08
CCCCN1Cc2c(n(CC(N)=O)c3cc(-c4ccccc4)nn3c2=O)C1=O	-0.98
FC(F)(F)c1nc(SCc2ccc(Cl)cc2Cl)n[nH]1	0.1
Cc1nc(C(F)(F)F)ccc1C(=O)NCCNC(=O)OC(C)(C)C	4.36*
Nc1nc2c(-c3ccccc3)c(C(F)(F)F)sc2s1	4.17*
CCOC(=O)C1=C(C)N=C2SCC(=O)N2C1c1cccc(OC)c1 (centres undefined)	0.61
O=C(NCc1cccs1)Nc1cc2ccccc2s1	-1.26
COc1ccc(C2Nc3c(C)cc(C)cc3-c3cc(C)nn32)c(OC)c1 (centres undefined)	3.62*
COC(=O)c1cc2nc(-c3cccs3)cc(C(F)(F)F)n2n1	-0.66
COc1ccc(C2NC(=O)C(=O)/C2=C(\O)c2ccc(Cl)cc2)cc1 (centres undefined)	-1.72
CC(C)(C)c1cc(C(=O)/C=c2/[nH]c(=O)/c(=C/c3ccc(Cl)cc3)s2)no1	-0.25
CCOc1ccc(-c2cc(OC)c3c(C)oc(C)c3c(=O)c2)cc1	1.06
O=[N+]([O-])c1ccc(Sc2cc(Cl)ccc2Cl)nc1	4.72*
CCOC(=O)N1CCN(CC(O)COc2c(C)cc(C)cc2C)CC1 (centres undefined)	3.29*
